Screens: PubChem, several laboratories
Shown are actives, neighbours in structure and some others; about 4% of the full set was active somewhere.
Anthrax LF prot: blocks Bacillus anthracis lethal factor protease. AID 588501. multiplex microsphere protease cleavage assay, LF. inhibition, % at 10 µM. P15917. 360,000 tested, 0.12% active; in the data active = inhibition above about 30%; inconclusive = no clear call, values can overlap the other calls; also: plate controls were buffer without enzyme for full effect and enzyme alone for no effect
Autofluor counter: counter-screen for toxin protease inhibitors: compound fluorescence. compound autofluorescence counterscreen, microsphere flow cytometry; hits give high values. 360,000 tested, 3.1% active. fluorescence intensity (test concentration not listed). AID 624483; in the data active = fluorescence intensity above about 16000; inconclusive = no clear call, values can overlap the other calls
MazF activator: MazEF (E. coli) toxin RNase activation; 350,000 tested, 0.32% active; P0AE70; activation, % at 20 µM; FAM/BHQ RNA-DNA oligo cleavage fluorescence, 5 h; in the data active = activation above about 50%
Target sequence (P0AE70 whole entry, looked up): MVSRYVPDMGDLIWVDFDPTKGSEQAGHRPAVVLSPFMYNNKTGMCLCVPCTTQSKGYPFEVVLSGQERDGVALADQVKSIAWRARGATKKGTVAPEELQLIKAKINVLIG
BoNT A protease: BoNT A light chain protease inhibition; multiplex microsphere protease substrate cleavage, flow cytometry; AID 588499; 360,000 tested, 0.17% active; inhibition, % at 10 µM; in the data active = inhibition above about 30%; inconclusive = no clear call, values can overlap the other calls; also: plate controls were buffer without enzyme for full effect and enzyme alone for no effect
BoNT F protease: blocks Botulinum neurotoxin F light chain protease; Multiplex microsphere protease cleavage assay, flow cytometry; inhibition, % at 10 µM; AID 588497; 360,000 tested, 0.22% active; in the data active = inhibition above about 35%, passing the limit was not always enough; inconclusive = no clear call, values can overlap the other calls; also: plate controls were buffer without enzyme for full effect and enzyme alone for no effect
DUSP3 inh: inhibitors of human VHR1 phosphatase (DUSP3); recombinant VHR phosphatase, pNPP absorbance; inhibition, % at 13.3 µM; 290,000 tested, 0.52% active; AID 1654; in the data active = inhibition above about 50%
Target sequence (P51452 whole entry, looked up): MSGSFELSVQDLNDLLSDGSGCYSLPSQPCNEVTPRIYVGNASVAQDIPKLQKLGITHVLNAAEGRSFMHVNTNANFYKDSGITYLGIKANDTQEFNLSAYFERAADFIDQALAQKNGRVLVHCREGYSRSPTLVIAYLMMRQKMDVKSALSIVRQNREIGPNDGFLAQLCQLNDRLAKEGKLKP
BoNTA LC inh 1: BoNT/A light chain protease inhibition; shares compounds with BoNT F protease; multiplex microsphere protease assay, flow cytometry; inhibition, % at 10 µM; 720 tested, 3% active; AID 602139; in the data active = inhibition above about 32%
BoNT-F LC CP1: inhibitors of Botulinum neurotoxin F light chain protease | shares compounds with BoNT F protease | multiplex microsphere protease cleavage assay, flow cytometry | inhibition, % at 10 µM | 720 tested, under 10 active | AID 602140
Anthrax LF CP1: Bacillus anthracis lethal factor protease inhibition; shares compounds with BoNT F protease; 720 tested, under 10 active; AID 602142; inhibition, % at 10 µM; multiplex microsphere protease cleavage assay, LF
* marks the source's active call; other numbers are inactive results; ? = inconclusive; · = no result given. Unless noted, no rule for the calls is given here.

SMILES | Anthrax LF prot | Autofluor counter | MazF activator | BoNT A protease | BoNT F protease | DUSP3 inh | BoNTA LC inh 1 | BoNT-F LC CP1 | Anthrax LF CP1
C=CCc1ccc(OCCOc2cccc3ccc(C)nc23)c(OC)c1 | -7.6 | 9218 | 3.3 | 45.8* | 53.4* | 13.7 | -2.2 | -2.9 | -2.8
Cn1nccc1C(=O)NC(=S)Nc1cc(Cl)cc(Cl)c1 | -0.9 | 4602 | 2.3 | -0.9 | -7.2 | 1.8 | · | · | ·
COc1cc(NC(=O)c2noc(C)c2[N+](=O)[O-])c(OC)cc1Cl | 0.2 | 5565 | 1.8 | -1.3 | 4.1 | 81.8 | · | · | ·
O=C(Nc1ccc(CN2CCS(=O)(=O)CC2)cc1)c1ccc(C(F)(F)F)cc1 | 30.1* | 3484 | -5.3 | 0.1 | -16.7 | 5.9 | -0.4 | -8.0 | -4.5
CCCn1c(=O)c2c(nc3n2CCCN3Cc2ccccc2)n(C)c1=O | -10.1 | 2935 | 7.5 | 0.1 | 41.3* | 16.5 | -0.6 | -3.8 | -8.2
O=C(Cn1c(=O)n(CCCCC(=O)NC2CCCC2)c(=O)c2ccccc21)NCCC1=CCCCC1 | -0.6 | 3786 | -12.1 | -0.5 | -2.0 | 15.2 | · | · | ·
Fc1ccc(N2CCN(C(=S)NCc3ccco3)CC2)cc1 | -7.1 | 3987 | 4.3 | -1.6 | -1.7 | 10.8 | · | · | ·
COc1ccc(C(=O)N2CCN(Cc3ccc(OC)c(OC)c3)CC2)cc1 | 16.7 | 3398 | 8.9 | 3.7 | 43.5* | 6.5 | -0.2 | 3.1 | -0.7
CC(=O)NCCn1c(SCc2ccccc2F)nc2ccccc2c1=O | 0.4 | 10877 | 2.5 | -1.9 | -8.6 | 8.5 | · | · | ·
O=C1c2cccc3c(N4CCCCC4)ccc(c23)C(=O)N1c1ccccn1 | -2.4 | 3209 | -82.7 | 0.7 | 16.5 | 34.2 | · | · | ·
CC(=O)Oc1ccccc1Cn1c(C)c(C(=O)NCc2ccc(F)cc2)sc1=O | -2.5 | 4988 | · | -0.2 | -5.7 | · | · | · | ·
COc1ccc(/C=C/c2cc(C(F)(F)F)on2)cc1 | 10.1 | 3409 | 5.2 | -0.4 | 39.5* | 32.9 | -0.7 | -3.9 | -5.4
CCOc1ccc(OCCN2C(=O)c3ccccc3C2=O)cc1 | -3.4 | 5199 | 2.2 | 2.0 | -3.8 | 1.2 | · | · | ·
CCn1c2ccccc2c2nc3cc(OC)c(OC)cc3nc21 | 23.4 | 5340 | 1.3 | 50.3* | 31.5 | 18.6 | 22.7 | 4.1 | 8.7
O=C(c1cccc(Oc2ccccc2)c1)N1CCOCC1 | 3.8 | 6402 | 4.8 | -0.3 | -12.1 | 5.0 | · | · | ·
O=C(CCN1CCOCC1)c1ccc(Br)cc1 | -4.0 | 4225 | -19.2 | 5.5 | 40.3* | 18.5 | 0.2 | -5.2 | -1.4
Cn1c(=O)c2cc3ccccc3nc2n(C)c1=O | 29.5* | 4208 | -15.9 | -1.3 | ? | 27.7 | 0.2 | -0.8 | 2.0
CC1CN(S(=O)(=O)c2cccc(C(=O)Nc3ccc(N4CCCCC4)cc3)c2)CC(C)O1 (centres undefined) | -0.3 | 3605 | -2.3 | -0.4 | 0.7 | · | · | · | ·
COc1cc(C)ccc1OCc1cc(C(=O)NC(c2ccccn2)C(F)(F)F)no1 (centres undefined) | 0.1 | 3481 | -1.7 | -0.7 | -8.4 | · | · | · | ·
O=C(CSc1nc2ccccc2c(=O)[nH]1)Nc1ccc(C(=O)O)cc1 | -0.2 | ? | 6.7 | -5.2 | -11.5 | 29.7 | · | · | ·
COc1ccc(NC(=O)CSc2nc3ccc(OC)cc3[nH]2)cc1 | -1.9 | 3514 | 1.7 | -0.4 | 3.4 | 15.0 | · | · | ·
CCn1c(C)c(C(C)=O)c(N2CCN(c3ccccc3)CC2)nc1=S | 20.5 | 3921 | -3.6 | 46.3* | -55.0 | 13.3 | -3.6 | -16.3 | 0.9
O=C1c2ccccc2C(=O)N1C1CCCCC1 | 49.8* | 3825 | 0.1 | -3.4 | ? | -24.7 | 1.9 | -0.1 | 0.6
Cc1c(C(=O)N2CCN(C(=O)c3ccco3)CC2)oc2c(Cl)cccc12 | -4.6 | 5970 | 9.1 | 0.9 | -8.5 | · | · | · | ·
CCOCCCNC(=O)CN1C(=O)c2cccc3cccc1c23 | -4.4 | 3541 | -19.2 | 3.2 | 38.9* | 0.7 | -0.9 | -5.1 | -2.5
SMILES | Anthrax LF prot | Autofluor counter | MazF activator | BoNT A protease | BoNT F protease | DUSP3 inh | BoNTA LC inh 1 | BoNT-F LC CP1 | Anthrax LF CP1
COCCCNC(=O)C(Cc1ccccc1)NS(=O)(=O)c1ccc2c(c1)c(=O)n(C)c(=O)n2C (centres undefined) | -3.6 | 7854 | 10.1 | 6.0 | 51.7* | 31.7 | -0.5 | -5.6 | -3.0
O=C(COC(=O)c1cc([N+](=O)[O-])ccc1N1CCOCC1)Nc1ccc(Cl)cc1 | 2.8 | 5761 | 6.6 | 0.3 | 0.9 | 20.2 | · | · | ·
CCSc1nc2sc3c(c2c(=O)n1C1CCCCC1)CCN(C)C3 | 29.4 | 5142 | 5.0 | 45.2* | 11.1 | 21.4 | 0.9 | -1.1 | 3.3
CCc1cc2c(N3CCCCC3)ncnc2s1 | -2.0 | 4147 | 1.3 | 0.8 | -2.2 | 25.3 | · | · | ·
Cc1ccc(NC(=O)CN(C)C(=O)c2ccccc2OCc2c(C)noc2C)cc1 | ? | ? | -0.7 | 89.0* | ? | · | 0.0 | -0.4 | -1.5
O=C(Nc1ccc(CN2CCOCC2)cc1)c1ccc(F)cc1 | 1.0 | 3717 | 2.2 | -0.2 | 34.9* | 7.9 | -0.2 | -3.4 | 2.8
Cc1ccc(SCCSc2nc(C)cc(=O)[nH]2)cc1 | 3.9 | 4311 | 0.7 | -1.1 | -34.3 | 15.4 | · | · | ·
CCOC(=O)c1ccccc1NC(=O)Cn1cnc2c(cnn2-c2ccccc2)c1=O | -1.5 | 2932 | -4.6 | 0.1 | 0.8 | -4.1 | · | · | ·
COc1cccc(C(=O)NCc2ccc3[nH]c(C)cc3c2)c1 | -83.7 | 2008 | 12.0 | 52.1* | -108.1 | 10.3 | 0.0 | -7.4 | -0.4
CSc1ncc(Cl)c(C(=O)Nc2ccc(S(=O)(=O)N3CCOCC3)cc2)n1 | -2.6 | 5067 | -12.3 | -0.5 | -27.2 | -7.5 | · | · | ·
O=C(Nc1ccc(O)cc1C(=O)O)c1ccc2c(c1)C(=O)N(Cc1ccco1)C2=O | -0.5 | 6881 | -3.2 | 4.9 | 35.4* | -13.3 | -0.1 | -2.8 | 1.1
O=C(CCCc1nc2ccccc2s1)NCc1ccc(F)cc1 | 0.2 | 1938 | 0.1 | 2.6 | 39.6* | 1.3 | -0.4 | -2.9 | -3.5
Cc1ccc(C)n1-c1ccc(-c2nnco2)cc1 | -1.0 | 5004 | · | -0.4 | -63.5 | 3.0 | · | · | ·
CCc1c(O)c(/C(C)=N\O)c(=O)n(-c2ccccc2)c1-c1ccccc1 | -4.0 | 7643 | 0.2 | -0.2 | -0.3 | -7.0 | · | · | ·
COc1cc(NC(=O)CCc2nc(-c3cccs3)no2)cc(OC)c1OC | 8.3 | 3912 | 10.9 | 2.2 | 41.6* | 33.8 | 0.2 | -4.7 | 0.8
Cc1cccc(C)c1OCCOC(=O)c1ccc(S(=O)(=O)N2CCCC2)cc1 | -1.8 | 3865 | 3.6 | -0.2 | -9.0 | · | · | · | ·
